Where “and” joins values, the source holds several entries; their conditions need not be identical. Equal entries are not always repeated. Screen size: about 330,000 compounds; about 1,900 (0.58%) were called active. Roughly 4% stayed inconclusive and do not appear here. Only a sample is shown. Results with a measured potency or affinity are listed apart. Values without a mark were called inactive. Rule as the data show it: inconclusive = inhibition above about 70% without an active follow-up result; inactive = below that.
assay: M. tuberculosis growth inhibition, HTS (AID 449762);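 also: bacterial growth assessed after seven days of incubation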; details: M. tuberculosis H37Rv growth inhibition, 7H9 media; at 25 µM; active compounds read high

Point of comparison: O=C(NCCN1CCOCC1)c1ccc(Cl)nc1Cl, inhibition -1.1%. Against it:
- COc1c(C)cc(C(=O)C2CCCN(C(=O)c3cc(C)n(C)n3)C2)cc1C (stereo unspecified) — higher, 5.63%
- CCOC(=O)c1c(NC(=O)CCN2CCOCC2)sc(C)c1-c1ccccc1 — higher, 3.54%
- CCOC(=O)c1c(NC(=O)/C=C\C(=O)O)sc(C)c1-c1ccccc1 — lower, -6.71%
- COc1cc(/C=N/c2oc(C)c(C)c2C#N)cc(Br)c1O — higher, 12%
- COCCN(C(=O)COC(=O)CCC(=O)c1ccc(Cl)cc1)c1c(N)n(Cc2ccccc2)c(=O)[nH]c1=O — lower, -11.3%
- Cc1cc(NC(=O)CSc2ccc(-c3ccccc3)nn2)no1 — lower, -8.31%
- Cc1csc(NC(=O)CSc2ccc(-c3ccccc3)nn2)n1 — higher, 1.71%
- COCCNC(=O)c1noc2c1CCc1cc(OC)ccc1-2 — higher, 3.34%
- O=C(Nc1ccc(C(F)(F)F)cc1)c1ccc(NC(=O)C2CCCO2)cc1 (stereo unspecified) — lower, -5.77%
- Cc1cccc2sc(NNC(=O)C3=COCCO3)nc12 — higher, 2.71%
- CCOC(=O)N1CCN(C(=O)c2cccc(S(=O)(=O)Nc3ccc(Br)cc3)c2)CC1 — higher, 8.88%
- CC(NCC(O)COc1ccc2ccccc2c1)c1ccccc1 (stereo unspecified) — higher, 9.15%
- COC(=O)C(C)n1nc(C)n(-c2ccc(C)cc2)c1=O (stereo unspecified) — higher, -0.27%
- CCOC(=O)c1nn(-c2ccc(C)cc2)c(=O)cc1OCC(=O)Nc1ccc(OC)cc1 — higher, 8.61%
- Cc1cc(NC(=O)c2cncc(Br)c2)ccc1NC(=O)c1cc2ccccc2o1 — higher, 6.1%
- CCC(=O)Nc1ccc(NC(=O)c2ccc3ccccc3c2)cc1 — lower, -4.7%
- O=S1(=O)CCOC[C@H](c2ccccc2)N1Cc1ccccc1F — higher, 1.26%
- CNC(C)C#Cc1ccc2c(=O)c3cc(C)c(C)cc3oc2c1 (stereo unspecified) — higher, 1.51%
- CNC(C)C#Cc1ccc2c(=O)c3ccccc3oc2c1 (stereo unspecified) — higher, 30%
- CC(C)(C)OC(=O)C[C@@H]1C/C=C\C[C@@H](CC(=O)N(CCO)Cc2ccccc2)C(=O)NC[C@@H](c2ccccc2)OC1=O — higher, 4.78%
- CCCCN(C(=O)CC1CCCC1)c1c(N)n(CCCC)c(=O)[nH]c1=O — lower, -14.4%
- O=C(NCC1CCCO1)C1c2ccccc2Oc2ccccc21 (stereo unspecified) — lower, -7.07%
- Cc1ccc(N(CC(=O)N2CCc3ccccc3C2)S(C)(=O)=O)cc1 — lower, -1.47%
- COc1c(Cl)cnn(-c2ccccc2)c1=O — higher, 6.51%
- COc1cc(Cl)nn(-c2ccccc2)c1=O — lower, -13.2%
- Cn1c(=O)cc(OCC(=O)NCCCN2CCN(c3cccc(Cl)c3)CC2)c2ccccc21 — higher, 1.78%
- C=CCNc1nc(C(=O)OCC(=O)c2ccc(F)cc2)cs1 — lower, -9.37%
- CCN(C(=O)Cc1c(C(=O)O)n(C)c2ccccc12)c1cc(OC)ccc1OC — lower, -7.09%
- C/C=C(/C)C(=O)Nc1cccc(C2=NOC3(C2)C[C@H](C(N)=O)N(C(=O)c2ccccc2)C3)c1 (stereo partly specified) — lower, -2.03%
- C/C=C(\C)C(=O)Nc1cccc(C2=NOC3(C2)C[C@@H](C(N)=O)N(C(=O)c2cc([N+](=O)[O-])cc([N+](=O)[O-])c2C)C3)c1 (stereo partly specified) — lower, -8.05%
- COc1ccc(N2CC(C(=O)N3CCN(Cc4ccc5c(c4)OCO5)CC3)CC2=O)cc1 (stereo unspecified) — lower, -6.83%
- COc1ccc(/C=C2\CCCC3C2=NN(C(=O)CSc2ncn[nH]2)C3c2ccc(OC)cc2)cc1 (stereo unspecified) — higher, 8.82%
- O=c1cc(CNc2cc(C(F)(F)F)cc(C(F)(F)F)c2)nc2sccn12 — higher, 3.54%
- COC(=O)CN(c1ccc2c(c1)OCCO2)S(=O)(=O)c1ccccc1 — lower, -5.06%
- CC(=O)c1c(C)n(Cc2ccccc2)c2ccc(O)cc12 — lower, -1.54%
- COc1ccc2c(c1)c(C(C)=O)c(C)n2CCc1ccccc1 — lower, -7.55%
- Cn1cc(CNC(=O)c2cc(COc3ccc4c(c3)CCCC4)on2)cn1 — higher, 7.16%
- CN(C)c1oc(/C=C/c2ccccc2)nc1C#N — higher, 2.83%
- Cc1ccc(C(=O)NC(C)C2CCCO2)o1 (stereo unspecified) — lower, -14.8%
- Cc1ccc(S(=O)(=O)N2CCCCC2C(=O)N2CCN(C)CC2)cc1 (stereo unspecified) — lower, -3.69%
- CN(C)c1cccc(/C=C(\C#N)c2ccccc2)c1 — higher, 11.4%
- CC(C)(C=O)C1=CC(=O)c2ccccc2C1=O — lower, -5.62%
- COc1ccccc1-n1c(CNC(=O)c2ccco2)nnc1SCC(=O)Nc1cc(C)ccc1C — lower, -9.93%
- CCCCCCNc1nc(-c2ccc(OC)cc2)c(CCC(=O)O)s1 — higher, 31%
- Fc1ccc2[nH]c3c(NCCN4CCOCC4)ncnc3c2c1 — higher, 1.25%
- COc1ccc(CCNc2ncnc3c2[nH]c2cc(OC)c(OC)cc23)cc1OC — lower, -4.75%
- COc1ccc(CNc2ncnc3c2[nH]c2ccccc23)cc1 — higher, 59.2%
- Cc1ccc2[nH]c3c(NCc4ccccc4)ncnc3c2c1 — higher, 67.8%
- C=CCn1c(SCC(=O)c2c(N)n(CCC)c(=O)n(C)c2=O)nc2sc(CC)cc2c1=O — higher, 0.69%
- CSc1ccc(/C=C/C(=O)OCC(=O)c2ccc[nH]2)cc1 — higher, 5.61%
- O=C(O)CC(C(=O)NCc1ccccc1)C1CCCO1 (stereo unspecified) — lower, -7.82%
- COc1cc(NC(=O)c2cnc(N)o2)cc(C(=O)Nc2cccc(C(F)(F)F)c2)c1 — higher, 2.04%
- COc1cc(NC(=O)c2ccnnc2)cc(C(=O)Nc2cccc(C(F)(F)F)c2)c1 — higher, 42.8%
- Cc1ccc(C)c(N2CCN(S(=O)(=O)c3c(C)[nH]c(C)c3C(=O)N3CCCCC3)CC2)c1 — lower, -4.36%
- Cc1cc(C(=O)COc2ccccc2C(N)=O)c(C)n1C — lower, -2.03%
- Cc1cc(C(=O)COc2ccccc2C(N)=O)c(C)n1CC1CCCO1 (stereo unspecified) — lower, -7.82%
- O=C(O)/C=C\C(=O)Nc1ccccc1N1CCN(c2ccccc2)CC1 — higher, -0.24%
- O=C(CSc1nnc2c(n1)[nH]c1ccccc12)Nc1ccc2c(c1)OCO2 — higher, 0.35%
- COc1cc(CC(=O)N/N=C/c2ccc([N+](=O)[O-])cc2)c([N+](=O)[O-])cc1OC — higher, 2.69%
- CCSc1nnc(NC(=O)CCCOc2ccc(C)cc2)s1 — higher, 1.29%
- CCC(C)NS(=O)(=O)c1ccc(NS(C)(=O)=O)cc1 (stereo unspecified) — higher, 4.07%
- CCC(C)NC(=S)Nc1ccc(F)cc1 (stereo unspecified) — lower, -4.81%
- O=C(Cc1cccs1)NCc1cccc(CNC(=O)Cc2cccs2)c1 — higher, 1.18%
- COc1ccc(C2NCc3ccccc3-n3cccc32)cc1 (stereo unspecified) — lower, -8.78%
- N#Cc1ccc(C(=O)NCCCSc2ccccc2)cc1 — lower, -3.48%
- CCC(C)N1CC(=O)N2C(c3ccc(OC)cc3OC)c3[nH]c4ccccc4c3C[C@H]2C1=O (stereo partly specified) — higher, 6.67%
- CCOc1ccc(OCCC(=O)OCC(=O)NC2CCCC2)cc1 — higher, 4.34%
- CCCn1c(C(C)Nc2nc(-c3ccc(C)cc3)cs2)nc2cc(Cl)c(N3CCCCC3)cc21 (stereo unspecified) — higher, 44.2%
- COc1ccc(-c2csc(NC(C)c3nc4cc(Cl)c(Cl)cc4n3CCCO)n2)cc1 (stereo unspecified) — higher, 35.7%
- Cc1ccc(CN2CCC(c3cc(-c4cccs4)n[nH]3)CC2)cc1 — higher, 42.8%
- CC(C)(C)OC(=O)N1CCC(c2cc(-c3cccs3)n[nH]2)CC1 — higher, 10.2%
- COc1ccc(-c2cc(C3CCN(Cc4ccc([N+](=O)[O-])cc4)CC3)[nH]n2)cc1 — higher, 39.6%
- COc1ccc(-c2cc(C3CCN(CC(O)C(F)(F)F)CC3)[nH]n2)cc1 (stereo unspecified) — higher, 7.78%
- CCOC(=O)CN1CCC(c2cc(-c3ccc(Cl)cc3)n[nH]2)CC1 — higher, 0.17%
- COc1ccc(OC)c(-c2cc(C3CCN(C(=O)OC(C)(C)C)CC3)[nH]n2)c1 — lower, -1.26%
- CCCCCOc1ccc(CSc2ncn[nH]2)cc1 — higher, 29.4%
- COc1cccc(CN2C(=O)C(C)Oc3ccccc32)c1 (stereo unspecified) — lower, -3.69%
- O=C(CSc1nncc2ccccc12)N1CCOCC1 — higher, -0.48%
- O=C1COc2ccc(S(=O)(=O)CCC(=O)N3CCN(c4ccccc4)CC3)cc2N1 — lower, -9.62%
- CN(CCOc1ccccc1)Cc1nc2cc(Cl)ccc2c(=O)[nH]1 — higher, 58.8%
- CC(c1nc2ccccc2c(=O)[nH]1)N(C)c1ccc2ccccc2c1 (stereo unspecified) — lower, -13.1%
- CCC(Sc1nc(C)cc(=O)[nH]1)C(=O)Nc1ccc(Cl)cn1 (stereo unspecified) — lower, -1.49%
- COc1ccc(CCN(C(=O)c2cccc(F)c2)C2CC(=O)N(c3ccc(OC)cc3)C2=O)cc1 (stereo unspecified) — higher, 2.05%
- CCN(CC(=O)Nc1c(F)cccc1F)C(=O)CCCc1nc2ccccc2c(=O)[nH]1 — higher, 5.24%
- Cc1cccc(CCNC(=O)CC2C(=O)NCCN2CC2CCCCC2)n1 (stereo unspecified) — higher, 0.82%
- CCOC(=O)c1c(NC(=O)CSc2nc3ccccc3[nH]2)sc2c1CC(C)(C)NC2(C)C — higher, 35.9%
- CCOC(=O)c1c(NC(=O)CSc2ncccn2)sc2c1CC(C)(C)NC2(C)C — higher, 8.68%
- O=C(O)CC(Cc1ccc(Cl)cc1)C(=O)NCc1ccccc1 (stereo unspecified) — lower, -1.83%
- O=C(O)c1cnn(-c2nc(-c3cccc(F)c3)cs2)c1C(F)(F)F — lower, -9.37%

With CC1=CC(=O)c2ccccc2C1=O the inhibition was -6.06% and 0.39%.
